Assay results: the supplement of paper PMC10338343
± gives the standard deviation.

The sequences below were run on MILI (PIWIL2) piRISC loaded with L1MC piRNA (26 nt) (assay: pre-steady-state target cleavage rate (min^-1); guide: L1MC piRNA 5'p-UAACUAAAUACUAUGCAAGCUGUAGG; MIWI and MILI are mouse PIWI proteins and EfPiwi is from a freshwater sponge; tags in brackets are library labels; higher = faster piRNA-guided slicing of the target). Details: auxiliary factor: 500 nM mouse GTSF1.
In short: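 Cleave-'n-Seq used a transcribed, DNA-blocked target RNA library at 0.1 nM and active affinity-purified piRISC with one synthetic guide at 1 nM, with or without 500 nM GTSF1 partner protein, in HEPES–potassium acetate buffer at 33 °C for 0–8 or 0–960 min. Uncleaved targets were sequenced and normalised to depth and to weakly complementary targets, and three trials were pooled with k3 capped at 0.0001 min^-1. The pre-steady-state cleavage rate was estimated by a burst-and-steady-state fit.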

First: UCCUGGAACAGCAAGCAUAGUAUUUACAAA
Second: UCCUCCUACACCUUGCAUAGUAUUUUCAAA
The “pre-steady-state target cleavage rate” value of the first is higher: 0.148 ± 0.034 for the first, 0.0721 ± 0.021 for the second.

Compared with UCCUGGAUCAGCUUGCAUACUAUUUUGUUA, UCCUGGAUCACCUUCCAUAGUAUUUAGUUA is higher in “pre-steady-state target cleavage rate” value: 0.0178 ± 0.0061 for the first, 0.0405 ± 0.012 for the second.

First: UCCUCCUACAGCUUGCAAUGUAUUUAGAAA
Second: UCCUGGAUGUCCUUCGAUAGUAUUUAGUUA
The “pre-steady-state target cleavage rate” value of the first is higher: 0.0725 ± 0.016 for the first, 0.00794 ± 0.0037 for the second.

UCCUGGUACAGCUUGCAUACUAUUUACUUA and UCCUGGUACAGCUUGCAUAGUAAAUAGAAA are within error of each other in “pre-steady-state target cleavage rate” value: 0.05 ± 0.014 for the first, 0.081 ± 0.025 for the second.

Going from UCCUGGAACAGCUUGCUUAGUAUUUACAAA to UCCUGGAUGUGCUUGCAUAGUAUUAAGAUA, the “pre-steady-state target cleavage rate” value falls from 0.105 ± 0.026 to 0.00523 ± 0.0046.

First: UCCUGGAUGUCGAACGAUAGUAUUUUAGUUA
Second: UCCUGGUACUGCUUGCAUAGUAUUUACUUA
The “pre-steady-state target cleavage rate” value of the first is lower: less than 0.0001 for the first, 0.0201 ± 0.0085 for the second.

First: UCCUGGAUGUGCUUGCAUAGUAUUUACAUA
Second: UCCUGGAUGUGCUUGCAUAGUAUUAUGUUA
The “pre-steady-state target cleavage rate” value of the first is lower: 0.0112 ± 0.0044 for the first, 0.0376 ± 0.013 for the second.

UCCUGGAUCAGCUUGCAUAGUAUUUACUAA and UCCUGGAUGAGCAUGCAUAGAAUUUAGUUA are within error of each other in “pre-steady-state target cleavage rate” value: 0.0285 ± 0.011 for the first, 0.0184 ± 0.008 for the second.

First: UCCUGGAACAGCUUGCAUAGUAUAAUGUAA
Second: UCCUGGAUGAGCUUGGAUAGUAUUAAGUUA
The “pre-steady-state target cleavage rate” value of the first is lower: 0.014 ± 0.0065 for the first, 0.0932 ± 0.022 for the second.

UCCUCCUACAGCUUGCAUGAGUAUUUAGUUA and UCCUGGAUGUCGAAGCAUAGUAUAAUGUUA are within error of each other in “pre-steady-state target cleavage rate” value: 0.011 ± 0.0056 for the first, 0.0052 ± 0.0029 for the second.

UCCUGGAUGUGCUUGCAUAGUAUUUUGUAA and UCCUGGAUGUCGAAGCAUAGUAUUUACUUA are within error of each other in “pre-steady-state target cleavage rate” value: 0.00939 ± 0.0045 for the first, 0.00488 ± 0.0029 for the second.

UCCUGGAUGUCCUAGGAUAGUAUUUAGUUA and UCCUCCAUGAGCUUGCAUAGUAUUUUCAAA are within error of each other in “pre-steady-state target cleavage rate” value: 0.0104 ± 0.0042 for the first, 0.0168 ± 0.0069 for the second.

Going from UCCUGGAUGUGCUUGGUUAGUAUUUAGAAA to UCCUGGAUGUGGUUGCAUAGUAUUUAGAAA, the “pre-steady-state target cleavage rate” value rises from 0.00692 ± 0.0045 to 0.0521 ± 0.022.

Going from UCCUGGAUGUCGAAGCAUAGUAUUAUAGUUA to UCCUGGAUCAGCUUCCAUAGUAUUUAGUUA, the “pre-steady-state target cleavage rate” value falls from 0.0614 ± 0.014 to 0.0318 ± 0.0085.

Going from UCCUGGAACAGCUUGCAUAGAUAUUAGUAA to UCCUGGAUGUCGAACCAUAGAAUUUUGUUA, the “pre-steady-state target cleavage rate” value rises from 0.0101 ± 0.0057 to 0.251 ± 0.13.

UCCUGGUACAGCAAGCAUAGUAUUUACAAA and UCCUCCUACAGCUUGCUAAGUAUUUUCAAA are within error of each other in “pre-steady-state target cleavage rate” value: 0.0528 ± 0.019 for the first, 0.0625 ± 0.017 for the second.

First: UCCUGGAACAGCUUGCUAUGUAUUUAGUAA
Second: UCCUGGAACAGCUACGAUAGUAUUUAGAAA
The “pre-steady-state target cleavage rate” value of the first is lower: 0.0125 ± 0.0054 for the first, 0.0308 ± 0.011 for the second.

Same assay, conditions: auxiliary factor: none (no GTSF1)

UCCUGGAUGUCGAAGCAUACAUUUUAGUUA and UCCUGGAUGUCGAACGUAUCUAUAUUGUUA cannot be ordered by “pre-steady-state target cleavage rate” value: less than 0.0001 for the first, less than 0.0001 for the second.

First: UCCUGGAUGUCGAACGUUAGCAUUUAGUUA
Second: UCCUGGAUGUCCUUGCAAAGAAUUUAGUUA
The “pre-steady-state target cleavage rate” value of the first is lower: less than 0.0001 for the first, 0.00283 ± 0.0026 for the second.

UCCUGGAUGUCGAAGCAUGUAUUUAGUUA and UCCUGGAUCAGCAACCAUAGUAUUUUCAAA cannot be ordered by “pre-steady-state target cleavage rate” value: less than 0.0001 for the first, less than 0.0001 for the second.
